# Compound activity from PubChem BioAssay.
# An excerpt weighted towards active compounds, which were near 14% of everything screened.
# Marburg entry inh = blocks Marburg virus binding to or entry into cells. Potency, µM (top dose mostly 37.8 µM), inactives show at the top dose activity change, negative = inhibition, most hits filed as inhibitors. Marburg virus pseudotyped entry inhibition, cell reporter. hit rate 1.8% among 300,000; calls by dose curve; tested in HEK293 cells; note: potency is the fitted concentration of half-maximal effect
# HCV inhibitor = blocks hepatitis C virus | Huh7.5.1 HCVcc-Cre infection, luciferase reporter, 44 h | Potency, µM (titrated, usually from 41.8 µM), for the others: at the highest dose activity change, negative = inhibition, hits mostly inhibitors | hit rate 3.4% among 340,000 | AID 651820; note: potency is the fitted concentration of half-maximal effect
#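 Compounds are dispensed onto cells plated 4 h earlier at 1,000 per well, with HCVcc-Cre virus (about 0.5 moi) added next. Following 44 h of culture, luminescent signal is measured for 15 sec after 15 min with substrate at room temperature.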
# Pf growth 48h = P. falciparum growth inhibition at 48 hours (one generation); P. falciparum luciferase growth in erythrocytes, 48 h; Potency, µM (series often up to 28.7 µM), for inactives: top-dose activity change, negative = inhibition, hits mostly inhibitors; hit rate 5.9% among 310,000; AID 504832; note: potency is the fitted concentration of half-maximal effect
#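 Compounds are pin-transferred into medium, infected erythrocytes (2% hematocrit, 0.1% parasitemia final) are added, and plates sit one parasite generation at 37 C in 5% CO2. Detection reagent is then added and luminescence measured.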
# Pf growth 96h = P. falciparum growth inhibition at 96 hours; hit rate 6.9% among 320,000; Potency, µM (top dose mostly 28.7 µM), without a hit: at the top dose activity change, negative = inhibition, actives largely listed as inhibitors; AID 504834; P. falciparum luciferase reporter growth, 96 h; note: potency is the fitted concentration of half-maximal effect
#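 Cell-based qHTS: luciferase-tagged P. falciparum in erythrocytes (2% hematocrit, 0.05% parasitemia final) incubated with compounds for 96 hours, 37 C, 5% CO2; luciferase detection reagent then added and luminescence measured.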
# HCMV antiviral = inhibitors of human cytomegalovirus; HFF cells, HCMV-luciferase reporter, 72 h; stronger effect = lower value; activity change, negative = inhibition, % at 57.5 µM; hit rate 4.5% among 410,000; AID 1259415; in the data active = activity change below about -60%; inconclusive = no clear call, values can overlap the other calls; inactive = above about -39%
#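 Cell-based, HFFs, 1000 cells/well, 16 h 37C; cpds in DMSO + HCMV-luc, MOI 1 PFU/cell; 72 h 37C; OneGlo luminescence after 5 min RT; norm. to buffer vs Salinomycin 10uM.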
# Lassa entry inh = blocks Lassa virus binding to or entry into cells; Lassa virus pseudotype entry inhibition, cell reporter; Potency, µM (titrated, usually from 37.9 µM), inactives show top-dose activity change, negative = inhibition, most hits filed as inhibitors; hit rate 1.2% among 300,000; calls by dose curve; tested in HEK293 cells; note: potency is the fitted concentration of half-maximal effect; nearly all actives have a fitted effect of over 50% in size
# Starred values were filed as active, the others as inactive; ? = inconclusive; . = no result given; [ ] = dose if it differs, or a comment. Unless noted, calls come from the whole dose curve; as a rule, active = well fitted inhibition curve with a large enough effect; inconclusive = small, poorly fitted or top-dose-only effect, or another doubt; inactive = no such curve, though single readings can be large or run the other way. % is set by controls: 0 for no effect and ±100 for the full control effect.
SMILES,Marburg entry inh,HCV inhibitor,Pf growth 48h,Pf growth 96h,HCMV antiviral,Lassa entry inh
CC[n+]1c(C)sc2sc3ccccc3c21,.,.,1.9µM*,?,.,.
CCOc1ccc(NC(=O)Cn2cc(C(=O)c3ccc(C)c(C)c3)c(=O)c3cc(F)ccc32)cc1,-28%[46.1 µM],.,.,.,-1,-2%[46.1 µM]
COc1cc(CN(C)CC2CCCN(CCc3ccccc3F)C2)cc(Cl)c1OC (stereo not drawn),?,?,13µM*,9.3µM*,-12,?
CCCC1=Nc2cc(C(=O)NC3CCC(C)CC3)ccc2Sc2ccccc21 (stereo not drawn),?,.,.,.,-77*,?
COc1ccc(CNC(=O)c2cnc(N3CCN(Cc4ccccc4C#N)C3=O)s2)cc1OC,.,.,.,.,0,.
O=C(CN1C(=O)NC2(CCc3ccccc32)C1=O)c1ccccc1 (stereo not drawn),17%[46.1 µM],30%,-8%,12%,13,-3%[46.1 µM]
CC(C)(C)c1csc(NNC(=O)c2ccc(Br)cc2)n1,?,?,2.9µM*,?,-97*,?
O=C(NCc1ccccc1CN1CCCC1)c1cccc(N2CCCC2=O)c1,.,?,?,4.1µM*,104,.
COc1ccc(-n2c3c(cc(-c4nc(-c5ccc(C)cc5)cs4)c2=O)C(=O)CC(C)(C)C3)cc1,-17%[46.1 µM],.,.,.,-11,1%[46.1 µM]
Nc1ccccc1Nc1nc2ccccc2[nH]1,-6%,?,66%,10µM*,-19,?
Cc1ccc(-c2nnc(NCc3nc4ccccc4[nH]3)c3ccccc23)cc1S(=O)(=O)N1CCOCC1,?,?,12µM*,2.6µM*,.,?
CSCCC(NC(=O)c1ccccc1Cl)C(=O)Nc1ccc(C)c(S(=O)(=O)N2CCOCC2)c1 (stereo not drawn),13%,-3%,9.3µM*,?,-16,-10%
O=C(NN1C(=O)/C(=C/c2ccc(O)c(O)c2)SC1=S)c1ccccc1,?,-15%,-24%,10µM*,18,?
Cc1cc(C)cc(C(=O)Nc2nc3ccccc3[nH]2)c1,?,-13%,?,?,37,?
CN(C)CCCN(C(=O)c1ccc(S(=O)(=O)N(C)C2CCCCC2)cc1)c1nc2ccc(F)cc2s1,?,-11%,?,?,-3,?
CCOc1ccccc1-c1cncc(NC)n1,.,.,.,.,31,.
O=S(=O)(c1ccc(Cl)cc1)c1nc(-c2cccc(Br)c2)oc1NCc1ccccc1,.,.,.,.,11,?
Cc1cc(C)cc(-n2ncc3c2CCCC3NC(=O)c2cc(C)[nH]n2)c1 (stereo not drawn),3.5µM*,?,-15%,-7%,-35,?
CCCCC[C@H](C)N1C[C@H](COCc2ccccc2)Oc2cc(N3CC[C@H](O)C3)ccc2S1(=O)=O,.,.,.,.,-5,.
CCc1ccc2c(c1)C(=O)c1ccccc1C2=O,5%,11%,257%,-21%,79,18%
NC(=O)c1ccc(N=Cc2ccc([N+](=O)[O-])s2)cc1,?,?,-15%,-2%,-97*,?
Cc1cccc(N2CCN(C(=O)c3cn4ccccc4n3)CC2C)c1 (stereo not drawn),?,-10%,-4%,-16%,-62*,-5%[46.1 µM]
O=C(NCc1ccc2c(c1)OCO2)C(=O)NCC1OCCN1S(=O)(=O)c1ccc(Br)cc1 (stereo not drawn),-26%[46.1 µM],10µM*,?,?,-6,?
COc1ccc(S(=O)(=O)N2CCN(C(=O)c3ccccc3Cc3ccccc3)CC2)cc1OC,.,.,.,.,-29,.
Cc1cc(C)n2nc(SCC(=O)N3CC(C)CC(C)C3)nc2n1 (stereo not drawn),5%,-10%,.,.,-65*,-6%
SMILES,Marburg entry inh,HCV inhibitor,Pf growth 48h,Pf growth 96h,HCMV antiviral,Lassa entry inh
COc1ccc(-c2cc(N3CCCC3)n3ncnc3n2)cc1,-22%[46.1 µM],13µM*,28%,-9%,-98*,-11%
O=C1c2ccccc2C(=Nc2ccccc2)C1c1cccc(Br)c1 (stereo not drawn),?,1%,?,4.1µM*,-37,4%
CCCS(=O)(=O)N1CCC(C(=O)NCCCOCC)CC1,8%,12%,40%,15µM*,-5,14%
Oc1c(CN2CCOCC2)cc(COCc2ccccc2)c2cccnc12,?,?,2.6µM*,31%,-95*,?
COc1ccc(C)cc1NC(=O)C(Cc1ccccc1)NS(=O)(=O)c1ccc(Br)s1 (stereo not drawn),1%[46.1 µM],.,.,.,?,-11%[46.1 µM]
C[C@@H]1COc2cc(F)ccc2S(=O)(=O)N1,.,.,.,.,.,-7%[46.1 µM]
O=C(Nc1ccc(NC(=O)c2ccncc2)cc1)c1ccncc1,.,.,50%,41%,13,.
COC(=O)C1CCN(S(=O)(=O)c2ccc(OC)cc2)CC1,11%,18%,.,-2%,2,-1%
O=C(Nc1ccc(S(=O)(=O)Nc2ncccn2)cc1)c1ccccc1,.,17%,0%,1.2µM*,-1,.
COc1ccc2[nH]c(=O)c(CN(CCc3ccccc3)Cc3nnnn3CC3CCCO3)cc2c1 (stereo not drawn),-4%,-8%,-1%,.,-24,?
Cc1cc(-c2nn(-c3ccccc3F)cc2CN2CCC(O)CC2)c(C)s1,.,-3%,?,?,-10,.
Cc1ccc(C)c(N2CCN(C(=O)CCc3nc(-c4cccc(Cl)c4)no3)CC2)c1,.,-18%,.,.,83,.
COc1ccc(S(=O)(=O)N(CC(=O)NCc2ccco2)c2ccccc2OC)cc1,0%[46.1 µM],-19%,?,1%,-65*,0%[46.1 µM]
O=C(Nc1ccc(Cl)cc1)C1CCCCN1S(=O)(=O)c1ccccc1 (stereo not drawn),?,?,.,.,-101*,-18%
CC(C)(c1ccc(O)cc1)c1ccc(O)c(C(=O)O)c1,.,.,.,.,15,.
C[C@H](NC(=O)c1ncn2c1C(=O)NC[C@@H]2C)C(=O)OC(C)(C)C,.,.,.,.,-21,.
Cn1cc(-c2ccc3c(c2)N(CC2CCCCC2)C(=O)COC3)cn1,.,.,.,.,20,.
O=C(Nc1ccccc1)[C@@H]1CCCN1S(=O)(=O)c1ccc(Cl)cc1,-15%,-1%,.,.,-29,16%
CCOc1ccc(S(=O)(=O)N2CCCCC2)cc1NC(=O)C1COc2ccccc2O1 (stereo not drawn),?,10µM*,6.6µM*,?,-38,-18%
CC(C)Oc1ccccc1/C=N/NC(=O)C1CCCC1,15%[46.1 µM],-7%,-3%,2.6µM*,39,17%[46.1 µM]
Cc1nc(-c2ccc(S(=O)(=O)N3CCN(c4cccc(C(F)(F)F)c4)CC3)cc2)co1,.,.,.,.,-10,13%[46.1 µM]
CCCCCc1c(-c2ccc(Br)cc2)ncn1CCc1ccccc1OC,.,.,.,.,-104*,.
